The record followed here is PubChem BioAssay (NCATS).

The nature of experiment [1]: AP1 Signaling Pathway (AID 357). Note: % is set by controls: 0 for no effect and ±100 for the full control effect. The following applies: ME-180 AP-1-bla reporter, EGF-induced, beta-lactamase ratio, 5 h; at 7.69 µM (top of the series) unless noted. A digest of the protocol: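 Cells are seeded overnight, exposed to compound titrations and an EC50 level of EGF for 5 hours at 37 °C, then loaded with CCF4 dye for 2.5 hours. Beta-lactamase activity under the AP-1 element is read as a blue/green ratio.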

Experiment [2] concerns the target Cytochrome P450 1A2 (Homo sapiens) (UniProt P05177). Briefly: p450-cyp1a2 (AID 410; calls by dose curve; note: potency is the fitted concentration of half-maximal effect). A digest of the protocol: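 Read-out is luminescence from luciferin produced by CYP1A2 demethylation of Luciferin-ME (100uM, at Km). Detection reagent stopped the 60 min NADPH-dependent reaction; signals were normalized to 57 uM furafylline.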
The nature of experiment [3]: NFAT Signaling Pathway (AID 444).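 Note: carbachol stimulus at about its EC50 of 1 µM final; % is set by controls: 0 for no effect and ±100 for the full control effect.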 The following applies: Jurkat NFAT-bla M1, carbachol, beta-lactamase ratio, 5 h; at 7.69 µM (top of the series) unless noted. The gist of the method:
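Jurkat cells carrying an NFAT-driven β-lactamase reporter and co-transfected muscarinic M1 receptor were treated with compound plus carbachol (1 uM final, an EC50 level) for 5 h at 37 °C. CCF4 loading followed for 1 h at RT; 460/530 nm ratio gave %activity.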

Experiment [4] is described as follows: Stat Signaling Pathway (AID 446).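 Note: ME-180 cervical cancer cells given 40 pM IL-6 alongside compound; SIE-controlled beta-lactamase reporter measured as 460/530 nm FRET emission ratio; % is set by controls: 0 for no effect and ±100 for the full control effect.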 To be noted: ME-180 (cervical carcinoma) SIE beta-lactamase reporter, IL-6 stimulated, 5 h; at 7.69 µM (top of the series) unless noted. The gist of the method:
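Emission at 460 and 530 nm (excitation 405 nm) reports SIE-controlled beta-lactamase in ME-180 cells. Cells received compound with 40 pM IL-6 for 5 hrs at 37 C; data scaled between 300 pM IL-6 and 125 nM JAK-inhibitor controls.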

The target of experiment [5] is Glucocorticoid receptor (Homo sapiens) (UniProt P04150). The experiment can be described thus: GR-GFP Redistribution (AID 450;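 active = compounds whose dose series gives a full or clear partial fitted curve of increased nuclear translocation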; note: potency is the fitted concentration of half-maximal effect). To be noted: U2OS GR-GFP nuclear translocation, laser cytometry, 2 h.
For experiment [6] the target is unchanged. Briefly: GR-EFC Redistribution (AID 451; calls by dose curve; note: potency is the fitted concentration of half-maximal effect). The following applies: CHO-K1 GR-EFC translocation, beta-gal luminescence, 2 h. A digest of the protocol: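 CHO-K1 cells stably expressing nuclear-localized β-gal enzyme acceptor and GR fused C-terminally to the enzyme donor fragment; ligand-driven nuclear translocation restores β-gal by complementation. Compounds titrated up to 46 uM final, 2 h at 37 °C; luminescence read.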

The target of experiment [7] is Mitogen-activated protein kinase 10 (Mus musculus) (UniProt Q61831). The experiment can be described thus: JNK3 AlphaScreen Assay (AID 530).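 Note: kinase came from lysate of stimulated human HepG2 cells; signal reports phosphorylation of biotinylated GST-cJun 1-79 at Ser73 with 10 µM ATP; % is set by controls: 0 for no effect and ±100 for the full control effect.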 The gist of the method:
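Biotinylated GST-cJun(1-79) served as substrate for JNK3 in HepG2 lysates stimulated with IL-1beta and TNF-alpha. ATP was 10 uM final, pH 7.6. Ser73 phosphorylation was quantified by AlphaScreen (680 nm excitation).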
For orientation: Alpha assays give light when donor and acceptor beads are brought close together.

Experiment [8] has as its target 3',5'-cyclic-AMP phosphodiesterase 4B (Homo sapiens) (UniProt Q07343). Briefly: qHTS Assay for Inhibitors of PDE-IV (AID 607; active = well fitted activation curve with a large enough effect in the main read-out, with a control signal flat, not every such curve was filed as active; note: % of control where 0% means no effect). The gist of the method: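 The readout is membrane depolarisation from a cAMP-sensing CNG channel, detected with a potential dye at ex 535/em 590. Cells were HEK293-derived (endogenous PDE-IV) at 1000 cells/well, titrated up to 22.9 uM final.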
In general terms: qHTS replaces the single test concentration by a dilution series.

Experiment [9] deals with Lysosomal acid glucosylceramidase (Homo sapiens) (UniProt P04062). Briefly: Glucocerebrosidase-p2 (AID 348; in the data active = potency below about 10 µM; note: potency is the fitted concentration of half-maximal effect). To be noted: purified GBA, blue fluorogenic substrate, 40 min. A digest of the protocol:
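Normal human glucocerebrosidase (0.2 nM) with blue fluorogenic substrate (80 uM final) in citrate/phosphate pH 5.9 with 10mM sodium taurocholate, 0.01% tween-20; 40 min RT, NaOH/glycine stop; fluorescence Ex 365/Em 440; AC50 from a titration from 0.6 nM upwards.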

The target of experiment [10] is Cytochrome P450 2C9 (Homo sapiens) (UniProt P11712). Briefly: qHTS Assay for Inhibitors and Substrates of Cytochrome P450 2C9 (AID 883; active = well fitted inhibition curve with a large enough effect; note: potency is the fitted concentration of half-maximal effect; nearly all actives have a fitted effect of over 60% in size). The gist of the method: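 CYP2C9 deoxyluciferin hydroxylation, 37C, 60 min with NADPH regeneration; 10nM enzyme, 100uM Luciferin-H (KM). Glo detection reagent stopped reaction; luminescence normalized to sulphaphenazole (57uM) full inhibition.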

The target of experiment [11] is Cytochrome P450 3A4 (Homo sapiens) (UniProt P08684). The experiment can be described thus: qHTS Assay for Inhibitors and Substrates of Cytochrome P450 3A4 (AID 884; active = well fitted inhibition curve with a large enough effect; note: potency is the fitted concentration of half-maximal effect; nearly all actives have a fitted effect of over 50% in size). A digest of the protocol:
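Luminescent readout of luciferin produced by CYP3A4 (20 nM) dealkylation of Luciferin-PPXE, 25 uM (its KM). NADPH-driven reaction ran 60 min at RT after 10 min compound preincubation; data scaled to 57 uM ketoconazole as 100% inhibition.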

Experiment [12] deals with Cytochrome P450 2C19 (Homo sapiens) (UniProt P33261). Briefly: qHTS Assay for Inhibitors and Substrates of Cytochrome P450 2C19 (AID 899; active = well fitted inhibition curve with a large enough effect; note: potency is the fitted concentration of half-maximal effect; nearly all actives have a fitted effect of over 60% in size). The gist of the method: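 In 50mM KPO4, the reaction held 5nM enzyme and KM-level (10uM) Luciferin-H EGE; it ran 60 min at 37C after NADPH regeneration and a 10 min compound preincubation. Luminescence values were scaled to 57uM ketoconazole as complete inhibition.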

Values without a mark were called inactive. Results filed as inconclusive are left out. The source made the active and inactive calls. Unless noted, calls come from the whole dose curve; as a rule, active = well fitted curve in either direction with a large enough effect (not every such curve was filed as active); inconclusive = small, poorly fitted or top-dose-only effect, or another doubt; inactive = flat fitted curve, though single readings scatter. Bounds are passed on as bounds.

Chain of Glucocorticoid receptor (Homo sapiens) (P04150 whole entry, looked up, the tested form may be a part): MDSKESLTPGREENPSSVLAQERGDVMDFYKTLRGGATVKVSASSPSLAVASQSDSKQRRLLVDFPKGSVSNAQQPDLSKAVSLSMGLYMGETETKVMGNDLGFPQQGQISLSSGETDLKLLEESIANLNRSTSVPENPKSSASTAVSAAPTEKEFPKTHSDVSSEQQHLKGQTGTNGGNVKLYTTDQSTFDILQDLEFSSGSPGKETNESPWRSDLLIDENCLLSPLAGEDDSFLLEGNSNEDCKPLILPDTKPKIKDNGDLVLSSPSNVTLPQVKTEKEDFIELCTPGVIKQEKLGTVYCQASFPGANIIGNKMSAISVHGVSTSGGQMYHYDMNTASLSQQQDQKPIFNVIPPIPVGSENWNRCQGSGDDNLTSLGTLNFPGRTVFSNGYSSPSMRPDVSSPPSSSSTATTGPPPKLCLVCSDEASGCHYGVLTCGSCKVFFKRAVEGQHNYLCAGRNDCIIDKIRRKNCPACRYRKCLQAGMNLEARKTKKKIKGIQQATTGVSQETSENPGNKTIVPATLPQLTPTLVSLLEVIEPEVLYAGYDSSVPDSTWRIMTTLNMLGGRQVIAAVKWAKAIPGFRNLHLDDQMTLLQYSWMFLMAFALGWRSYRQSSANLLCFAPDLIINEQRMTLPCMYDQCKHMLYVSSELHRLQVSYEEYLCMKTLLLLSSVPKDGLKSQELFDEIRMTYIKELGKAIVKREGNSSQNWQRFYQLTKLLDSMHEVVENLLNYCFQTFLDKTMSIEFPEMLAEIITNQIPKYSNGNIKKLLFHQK
Chain of Cytochrome P450 1A2 (Homo sapiens) (P05177 whole entry, looked up): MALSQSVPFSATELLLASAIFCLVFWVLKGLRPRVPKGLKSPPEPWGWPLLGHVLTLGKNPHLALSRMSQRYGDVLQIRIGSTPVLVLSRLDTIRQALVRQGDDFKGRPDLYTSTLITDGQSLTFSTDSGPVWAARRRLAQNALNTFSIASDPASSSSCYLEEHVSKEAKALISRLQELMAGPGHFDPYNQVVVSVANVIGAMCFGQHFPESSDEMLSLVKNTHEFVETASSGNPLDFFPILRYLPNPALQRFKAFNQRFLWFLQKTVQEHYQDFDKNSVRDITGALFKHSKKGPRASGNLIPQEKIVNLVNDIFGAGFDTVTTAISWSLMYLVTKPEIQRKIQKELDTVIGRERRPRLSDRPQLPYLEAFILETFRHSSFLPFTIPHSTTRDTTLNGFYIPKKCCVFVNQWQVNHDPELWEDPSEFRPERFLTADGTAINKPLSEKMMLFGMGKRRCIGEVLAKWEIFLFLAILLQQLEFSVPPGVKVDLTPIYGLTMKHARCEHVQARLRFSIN
Chain of 3',5'-cyclic-AMP phosphodiesterase 4B (Homo sapiens) (Q07343 whole entry, looked up): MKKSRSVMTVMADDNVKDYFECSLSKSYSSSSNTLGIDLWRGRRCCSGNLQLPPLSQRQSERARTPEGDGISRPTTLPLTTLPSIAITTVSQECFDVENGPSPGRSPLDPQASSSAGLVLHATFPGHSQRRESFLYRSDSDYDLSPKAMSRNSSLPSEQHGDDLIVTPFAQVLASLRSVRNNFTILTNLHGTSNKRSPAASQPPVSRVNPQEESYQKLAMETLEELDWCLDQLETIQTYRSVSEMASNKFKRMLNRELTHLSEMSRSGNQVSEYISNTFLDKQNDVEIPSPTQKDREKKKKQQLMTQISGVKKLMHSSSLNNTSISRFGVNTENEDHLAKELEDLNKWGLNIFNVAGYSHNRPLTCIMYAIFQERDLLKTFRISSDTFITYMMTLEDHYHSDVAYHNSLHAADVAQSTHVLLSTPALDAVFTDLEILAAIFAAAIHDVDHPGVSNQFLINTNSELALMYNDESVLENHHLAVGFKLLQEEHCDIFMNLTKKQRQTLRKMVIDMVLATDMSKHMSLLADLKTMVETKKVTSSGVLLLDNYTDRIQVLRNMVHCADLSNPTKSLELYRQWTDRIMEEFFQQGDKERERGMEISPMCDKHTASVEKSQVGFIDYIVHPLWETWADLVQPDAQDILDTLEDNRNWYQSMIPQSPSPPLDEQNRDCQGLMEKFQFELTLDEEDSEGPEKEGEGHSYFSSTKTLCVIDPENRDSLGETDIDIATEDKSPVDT
Chain of Lysosomal acid glucosylceramidase (Homo sapiens) (P04062 whole entry, looked up): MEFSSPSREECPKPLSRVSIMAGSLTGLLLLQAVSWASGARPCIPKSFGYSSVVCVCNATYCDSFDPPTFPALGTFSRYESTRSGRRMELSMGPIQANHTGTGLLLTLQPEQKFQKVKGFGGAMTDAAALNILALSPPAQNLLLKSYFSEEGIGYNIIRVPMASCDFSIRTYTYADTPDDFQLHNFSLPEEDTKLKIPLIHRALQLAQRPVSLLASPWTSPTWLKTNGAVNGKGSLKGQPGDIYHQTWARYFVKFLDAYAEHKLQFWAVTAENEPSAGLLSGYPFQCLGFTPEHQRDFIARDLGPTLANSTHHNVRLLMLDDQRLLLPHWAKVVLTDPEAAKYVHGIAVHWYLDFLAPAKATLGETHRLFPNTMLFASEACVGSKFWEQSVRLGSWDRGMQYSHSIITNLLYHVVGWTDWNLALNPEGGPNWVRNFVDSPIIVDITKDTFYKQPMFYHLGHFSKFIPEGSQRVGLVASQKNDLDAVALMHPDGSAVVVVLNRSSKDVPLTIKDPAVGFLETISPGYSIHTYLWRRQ
Chain of Cytochrome P450 3A4 (Homo sapiens) (P08684 whole entry, looked up): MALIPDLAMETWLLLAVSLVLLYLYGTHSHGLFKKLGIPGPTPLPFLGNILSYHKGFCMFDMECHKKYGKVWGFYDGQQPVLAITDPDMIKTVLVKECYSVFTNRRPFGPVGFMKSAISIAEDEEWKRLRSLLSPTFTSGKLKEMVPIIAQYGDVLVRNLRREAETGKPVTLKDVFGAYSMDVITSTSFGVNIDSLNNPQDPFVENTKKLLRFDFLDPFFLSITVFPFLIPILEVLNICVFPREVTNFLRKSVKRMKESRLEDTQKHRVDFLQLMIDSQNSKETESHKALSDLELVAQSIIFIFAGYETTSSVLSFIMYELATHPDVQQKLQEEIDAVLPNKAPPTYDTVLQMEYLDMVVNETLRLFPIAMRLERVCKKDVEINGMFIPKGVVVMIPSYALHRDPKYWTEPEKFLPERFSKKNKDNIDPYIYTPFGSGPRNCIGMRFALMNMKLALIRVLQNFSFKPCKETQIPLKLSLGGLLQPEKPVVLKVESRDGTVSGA
Chain of Cytochrome P450 2C19 (Homo sapiens) (P33261 whole entry, looked up): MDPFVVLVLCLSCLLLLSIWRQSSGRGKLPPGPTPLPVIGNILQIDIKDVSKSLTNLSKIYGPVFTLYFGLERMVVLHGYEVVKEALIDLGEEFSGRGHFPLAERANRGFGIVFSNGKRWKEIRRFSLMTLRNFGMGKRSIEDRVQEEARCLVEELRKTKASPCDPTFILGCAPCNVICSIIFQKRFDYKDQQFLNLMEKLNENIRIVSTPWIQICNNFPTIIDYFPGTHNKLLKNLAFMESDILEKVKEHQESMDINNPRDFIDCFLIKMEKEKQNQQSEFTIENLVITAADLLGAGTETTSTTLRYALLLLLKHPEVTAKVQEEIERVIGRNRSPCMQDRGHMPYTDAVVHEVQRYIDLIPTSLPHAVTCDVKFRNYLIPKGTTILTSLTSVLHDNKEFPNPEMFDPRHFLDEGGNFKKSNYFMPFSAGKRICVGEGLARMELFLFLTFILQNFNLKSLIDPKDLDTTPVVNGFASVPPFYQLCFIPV
Chain of Cytochrome P450 2C9 (Homo sapiens) (P11712 whole entry, looked up): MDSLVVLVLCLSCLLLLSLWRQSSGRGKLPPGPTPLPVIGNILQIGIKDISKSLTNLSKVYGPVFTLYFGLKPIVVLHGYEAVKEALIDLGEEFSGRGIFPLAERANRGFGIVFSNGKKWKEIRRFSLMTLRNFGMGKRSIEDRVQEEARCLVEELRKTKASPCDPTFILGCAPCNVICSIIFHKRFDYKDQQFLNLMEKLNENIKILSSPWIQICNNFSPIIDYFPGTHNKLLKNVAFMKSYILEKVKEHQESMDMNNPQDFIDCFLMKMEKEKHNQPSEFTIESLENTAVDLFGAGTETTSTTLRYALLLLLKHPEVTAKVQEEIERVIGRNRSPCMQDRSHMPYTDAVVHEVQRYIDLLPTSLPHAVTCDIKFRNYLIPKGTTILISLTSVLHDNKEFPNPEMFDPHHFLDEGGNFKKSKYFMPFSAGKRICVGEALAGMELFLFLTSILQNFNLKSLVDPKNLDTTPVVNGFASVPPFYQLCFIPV

Take `NCC(=O)Nc1ccc(Cl)cc1C(=O)c1ccc[nH]1`: the results for the activity change, negative = inhibition in [1] and in [3] were -2.05% and -24.8%, respectively. The Potency is 3.16 µM (active) in [2], over 46 µM in experiment [5] and over 9.22 µM in experiment [6]. Also, the activity, negative = inhibition in experiment [4] was -3.02%. Also, the Potency result in experiment [7] and in [8] was “inactive” in each case.
On to `COC(=O)CC[C@@H](C)[C@@H]1CC[C@@H]2[C@@H]3CC[C@H]4C[C@@H](O)CC[C@@]4(C)[C@@H]3CC[C@]21C`, for which the Potency was over 11.4 µM in experiment [9], over 46 µM in experiment [5] and over 9.22 µM in experiment [6]. Moreover, the activity, negative = inhibition in [4] was 23.8%. The Potency result in experiment [7] and in experiment [8] was “inactive” each time.
With `Cc1noc(NC(=O)Nc2ccccc2F)c1C#N`, the activity change, negative = inhibition was -0.973% in experiment [1] and 11.4% in [3]. In addition, the Potency in [2] was 0.794 µM (active); in experiment [5] it was over 46 µM; in experiment [6] it was over 9.22 µM. Besides, the activity, negative = inhibition in experiment [4] is -14.1%. Moreover, the Potency result in [7] and in experiment [8] was “inactive” throughout.
For the molecule `CN1C[C@H](c2ccccc2)C(O)([C@]2(c3ccccc3)CN(C)C[C@@H](c3ccccc3)C2=O)[C@H](c2ccccc2)C1` (some centres undefined), the activity change, negative = inhibition in experiment [1] is 0.442%; in experiment [3], -6.86%. Further, the Potency entry in [2], in experiment [7] and in experiment [8] was “inactive” in each case. Moreover, in experiment [4], the activity, negative = inhibition is 10%. In addition, the Potency in [5] is over 46 µM; in experiment [6], over 9.22 µM.
Consider `C[N+](C)(C)/N=C\c1ccc(O)c(O)c1`, for which the activity change, negative = inhibition in experiment [1] is 4.59%; in [3] it was 8.29%. In addition, the figures for the Potency in experiment [2], in experiment [5] and in experiment [6] were 10 µM (active), over 46 µM and over 9.22 µM, respectively. Also, the activity, negative = inhibition in experiment [4] is 3.02%. For the same molecule, the Potency entry in [7] and in [8] was “inactive” each time.
Regarding `Cc1cc(O)c(C(C)C)cc1C1(c2cc(C(C)C)c(O)cc2C)OC(=O)c2ccccc21`, the Potency was over 11.4 µM in [9]; over 46 µM in experiment [5]; over 9.22 µM in experiment [6]; 0.316 µM (active) in experiment [10]; 1.58 µM (active) in experiment [11]; 3.16 µM (active) in experiment [12]. Besides, the Potency entry in experiment [7] and in [8] was “inactive” throughout.
For the molecule `C=C1CC[C@H](O)C/C1=C/C=C1\CCC[C@]2(C)[C@H]1CC[C@H]2[C@@H](C)CCCC(C)C`, the activity change, negative = inhibition in experiment [1] is -6.4% [at 17.2 µM]; in [3] it was 8.22% [at 17.2 µM]. The Potency result in experiment [2], in [7] and in experiment [8] was “inactive” in each case. For the same molecule, the activity, negative = inhibition in [4] is -9.36% [at 17.2 µM]. Further, the Potency in [5] and in experiment [6] was over 20.6 µM each time.
